Laboratory results taken from PubChem BioAssay (NCATS).
The source made the active and inactive calls. Calls come from the whole dose curve; as a rule, active = well fitted inhibition curve with a large enough effect; inconclusive = small, poorly fitted or top-dose-only effect; inactive = flat fitted curve, though single readings scatter.

Biological target: Flap endonuclease 1 (Homo sapiens) (UniProt P39748)
Experiment: qHTS Validation Assay for the Inhibitors of Human Flap endonuclease 1 (FEN1) (AID 488816)
Conditions: FEN1 nuclease activity, fluorogenic DNA substrate; series mostly up to 57.1 µM; activity, negative = inhibition: at the top concentration
Text: The major human flap endonuclease FEN1 is an efficient structure-specific enzyme that recognizes and cleaves a 5'-unannealed DNA flap. It belongs to the RAD2 family nucleases, which are involved in DNA metabolism and are highly conserved in prokaryotes and eukaryotes. FEN1 is a key enzyme in DNA replication, repair and maintenance of genomic stability. 5'-flap removal by FEN1 is critical for Okazaki fragment processing during lagging strand DNA synthesis, long-patch base excision repair (LP BER), and regulating or facilitating recombination events. […] Deletion of the yeast FEN1 gene, i.e. rad27, results in an increased frequency of short DNA (3-32 bp) repeats, micro- and mini-satellite formation, trinucleotide repeat expansion, spontaneous recombination events, and a severe growth defect in association with cell cycle arrest in late S/G2 phase. […] Cells from fen1-/- blastocysts show increased apoptotic cell death after ionizing radiation treatment, and chicken cells lacking the fen1 gene are hypersensitive to DNA alkylating agents, e.g. methylmethane sulfonate (MMS) and N-methyl-N'-nitro-N-nitrosoguanidine (MNNG), as well as hydrogen peroxide.
FEN1 is found to be increased in many human cancers, including lung, brain cancer, gastric cancer, prostate cancer, pancreatic cancer and breast cancer. […] In particular, elevation of FEN1 in hormone refractory human prostate cancer cells correlates with resistant to various anticancer agents including ionizing radiation, doxorubicin, paclitaxel and vinblastine.
Three uL of reagents (buffer in column 3 and 4 as negative control and 10 nM FEN1 in columns 1, 2, and 5-48) were dispensed into 1,536-well black solid-bottomed plate. Compounds (23 nL) were transferred via Kalypsys pin tool equipped with 1536-pin array (10 nL slotted pins, V&P Scientific, San Diego, CA). The plates were then incubated for 15 min at room temperature, and 1 uL substrate (50 nM final concentration) were added to start the reaction read twice at 0 min read and 15 min on ViewLux reader. Throughout the screen, reagent bottle and all liquid lines were chilled and made light-tight to minimize reagent degradation. All screening operations were performed on a fully integrated robotic system (Kalypsys, San Diego, CA) containing one RX-130 and two RX-90 anthropomorphic robotic arms (Staubli, Duncan, SC). Library plates were screened starting from the lowest and proceeding to the highest concentration, and a "double-dipping" step of the highest concentration was required to access higher concentrations of compounds. Vehicle-only plates, with DMSO being pin-transferred to the entire column 5-48 compound area, were inserted uniformly at the beginning and the end of each library in order to monitor for and record any shifts in the background, which can be affected by reagent dispensers or loss in enzyme activity overtime. Screening data was corrected, normalized, and concentration-effect relationships were derived by using publicly-available curve fitting algorithms developed in-house (http://ncgc.nih.gov/pub/openhts). A four parameter Hill equation was fitted to the concentration-response data by minimizing the residual error between the modeled and observed responses.
% is set by controls: 0 for no effect and ±100 for the full control effect; potency is the fitted concentration of half-maximal effect.

Chain of Flap endonuclease 1 (Homo sapiens) (P39748 whole entry, looked up): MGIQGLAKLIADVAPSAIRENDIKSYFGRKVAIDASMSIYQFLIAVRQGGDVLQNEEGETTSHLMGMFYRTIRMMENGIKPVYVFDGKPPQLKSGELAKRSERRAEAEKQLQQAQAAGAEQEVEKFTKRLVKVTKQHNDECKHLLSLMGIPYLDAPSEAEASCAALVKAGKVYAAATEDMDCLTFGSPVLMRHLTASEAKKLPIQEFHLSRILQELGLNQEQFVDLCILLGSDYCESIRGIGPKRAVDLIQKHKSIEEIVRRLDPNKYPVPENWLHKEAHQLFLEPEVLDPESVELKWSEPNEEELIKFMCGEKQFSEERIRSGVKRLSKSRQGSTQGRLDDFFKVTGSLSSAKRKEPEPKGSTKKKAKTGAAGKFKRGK

Row | Structure (SMILES) | activity, negative = inhibition | Potency
1 | NCCCCC(=O)O | 0.626% (inactive) | 
2 | CCCC1(C)C(C#N)(C#N)C1(C#N)C#N | -2.28% (inactive) | 
3 | CCCCCCCCCCCCCCCC(=O)OC(CC(=O)O)C[N+](C)(C)C (stereo not given) | -9.13% (inactive) | 
4 | Cc1cc(NC2CCCCC2)nc(-n2nc(C)cc2C)n1 | -5.73% (inactive) | 
5 | CCOC(=O)C1=C(C)NC(C)=C(C(=O)OCC)C1c1c(F)c(F)c(F)c(F)c1F | -23.1% (inactive) | 
6 | Clc1ccc(N2CCN(Cc3cc4ccccn4n3)CC2)cc1 | -8.09% (inactive) | 
7 | COc1ccccc1CNCCCCCCNCCCCCCCCNCCCCCCNCc1ccccc1OC | -15.6% (inactive) | 
8 | NC(=O)C1=CN(C2OC(COP(=O)(O)OP(=O)(O)OC[C@H]3O[C@@H](n4cnc5c(N)ncnc54)[C@H](OP(=O)(O)O)[C@@H]3O)C(O)C2O)C=CC1 (stereo not given in full) | -1.39% (inactive) | 
9 | CSc1ccccc1N1CCN(CCCCCC(=O)NC2CCCc3ccccc32)CC1 (stereo not given) | -10.5% (inactive) | 
10 | CN(C)c1ccc(/C=C2\C(=O)Nc3ccccc32)cc1 | -11.3% (inactive) | 
11 | C[C@@H](NC(=O)/C(C#N)=C/c1ccc(O)c(O)c1)c1ccccc1 | -10.4% (inactive) | 
12 | CN1CCC[C@H]1c1cccnc1 | -7.01% (inactive) | 
13 | CO/S(=N\S(=O)(=O)c1ccc(Cl)cc1)c1ccc([N+](=O)[O-])cc1 (stereo not given) | -2.79% (inactive) | 
14 | N=c1ccn2c(n1)O[C@H]1[C@H](O)[C@@H](CO)O[C@H]12 | -0.81% (inactive) | 
15 | Oc1ccc(C2CNCc3sccc32)cc1O (stereo not given) | -6.57% (inactive) | 
16 | O=C(O)CNC(=O)C(CS)Cc1ccccc1 (stereo not given) | -4.41% (inactive) | 
17 | CNCC[C@H](Oc1ccc(C(F)(F)F)cc1)c1ccccc1 | -6.42% (inactive) | 
18 | Nc1ncnc2c1ncn2[C@@H]1O[C@H](COP(=O)(O)OP(=O)(O)OP(=O)(O)OP(=O)(O)OC[C@@H]2O[C@H](n3cnc4c(N)ncnc43)[C@@H](O)[C@H]2O)[C@@H](O)[C@H]1O | -6.28% (inactive) | 
19 | C[N+](C)(CCCCCC[N+](C)(C)CCCN1C(=O)c2cccc3cccc(c23)C1=O)CCCN1C(=O)c2cccc3cccc(c23)C1=O |  | 2.99 µM (active)
20 | Fc1cccc(/C=N/N=C/c2cccc(F)c2)c1 | -5.84% (inactive) | 

Row | Structure (SMILES) | activity, negative = inhibition | Potency
21 | CCCN(CC1CC1)c1nc(C)nc(Nc2c(Cl)cc(Cl)cc2Cl)c1Cl | -5.73% (inactive) | 
22 | COc1cc(SC)ccc1C(=O)N1CCC(Cc2ccccc2)CC1 | -11.8% (inactive) | 
23 | CC(C)ON([C@@H](C(=O)NO)C(C)C)S(=O)(=O)c1ccc(-c2ccccc2)cc1 | -10.4% (inactive) | 
24 | NC(=S)c1ccc[n+]([C@@H]2O[C@@H](COP(=O)([O-])OP(=O)(O)OC[C@H]3O[C@@H](n4cnc5c(N)ncnc54)[C@H](OP(=O)(O)O)[C@@H]3O)C(O)C2O)c1 (stereo not given in full) | -1.93% (inactive) | 
25 | Nc1nc(Nc2ccccc2)nc2c1ncn2[C@@H]1O[C@H](CO)[C@@H](O)[C@H]1O | -14% (inactive) | 
26 | C=CC(C)=C[C@@]1(C)SC(=O)C(C)=C1O | -7.47% (inactive) | 
27 | NC[C@H]1O[C@@H](n2cnc3c(N)ncnc32)[C@H](O)[C@@H]1O | 0.862% (inactive) | 
28 | CN(C)CCC(c1ccc(Cl)cc1)c1ccccn1 (stereo not given) | -2.77% (inactive) | 
29 | CNc1ncnc2c1ncn2[C@@H]1O[C@H](CO)[C@@H](O)[C@H]1O | -6.25% (inactive) | 
30 | CCCCCCCCCCCCCCCCCC(=O)NCC(COP(=O)([O-])OCC[N+](C)(C)C)OCC (stereo not given) | 2% (inactive) | 
31 | CNC(=O)[C@H]1O[C@@H](n2cnc3c(NCc4ccc(N)cc4)ncnc32)[C@H](O)[C@@H]1O | -7.02% (inactive) | 
32 | c1cnc2c(c1)ccc1cccnc12 | -8.82% (inactive) | 
33 | Clc1ccc(N2CCN(Cc3c[nH]c4ncccc34)CC2)cc1 | -28% (inactive) | 
34 | O=C1NC(=O)/C(=C/c2ccc(-c3ccc(F)cc3O)o2)S1 |  | 26.7 µM (active)
35 | COc1ccc(NC(=O)/C=C/c2ccc(Cl)cc2)cc1 | -13.5% (inactive) | 
36 | Fc1ccc(C(OCCCc2cnc[nH]2)c2ccc(F)cc2)cc1 | 0.815% (inactive) | 
37 | C[N+](C)(C)CCOP(=O)(O)OP(=O)([O-])OC[C@H]1O[C@@H](n2ccc(N)nc2=O)[C@H](O)[C@@H]1O | -1.34% (inactive) | 
38 | NCCCS(=O)(=O)O | -2.92% (inactive) | 
39 | CCCCCCCCCCCCCCCC(=O)NCC(COP(=O)([O-])OCC[N+](C)(C)C)OCC (stereo not given) | 0.866% (inactive) | 
40 | COc1ccccc1N1CCN(CCN(C(=O)c2ccc(I)cc2)c2ccccn2)CC1 | -8.98% (inactive) | 
